Source: PubChem BioAssay
USP2a inh – blocks human ubiquitin-specific protease USP2a; actives 0.01% (n = 330,000); Potency, µM (doses to about 38.3 µM), inactives show at the top dose activity change, negative = inhibition, usual class: inhibitors; AID 463254; O75604; USP2 core, Ub-CHOP2 coupled fluorogenic reporter, 485/531;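 further: potency means the concentration at half of the fitted maximal effect; plate controls were DMSO wells for no effect and full inhibition by NEM control for full effect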
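Cell-free coupled assay: 10nM USP2 core preincubated 30min RT with compound in Tris-HCl pH 8.0/CaCl2/CHAPS buffer, then 25nM Ub-CHOP2 and 25nM reporter substrate; fluorescence (Ex 485/Em 531) read after 60min RT, normalized to NEM inhibition, concentration-response curves fitted.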
FBPA coupling cs – inhibits coupling enzyme system, counter-screen for aldolase hits. coupling enzyme system counterscreen, AmpLite Red fluorescence. activity change, negative = inhibition, % at 58.2 µM, hits read low. actives 0.67% (n = 290,000). AID 2472; in the data active means activity change below about -30%
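Counterscreen of the coupled detection system alone, without aldolase: glyceraldehyde-3-phosphate coupling enzymes plus AmpLite Red readout. Compounds at 57.5 uM final, 10 min RT preincubation, 20 min RT reaction, fluorescence 525/598 nm.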
VDR inhibitor – vitamin D3 receptor (human) inhibition; P11473; VDR-SRC2-3 peptide fluorescence polarization, 2 h; Potency, µM, without a hit: max response, negative = inhibition, most hits filed as inhibitors; actives 0.93% (n = 400,000); further: potency means the concentration at half of the fitted maximal effect
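The screen uses fluorescence polarization to detect compounds that interfere with recruitment of the SRC2-3 coactivator peptide to VDR; plates are read after 2 h at room temperature.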
GALK inhibitor – blocks human galactokinase activity. AID 1868. Purified GALK, Kinase-Glo residual ATP luminescence. actives 0.007% (n = 270,000). Potency, µM (titrated, usually from 57.5 µM), for the others: top-dose activity change, negative = inhibition, most hits filed as inhibitors; further: potency means the concentration at half of the fitted maximal effect
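Kinase-Glo Plus luminescence measured ATP left after a 1 h room-temperature reaction. The reaction used 5 nM GALK, 100 uM galactose and 35 uM ATP at pH 8.0 (20 mM HEPES, 5 mM MgCl2, 60 mM NaCl, 1 mM DTT, 0.01% BSA).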
PLK1 PBD inh – blocks phosphopeptide binding to human PLK1 polo-box domain. P53350. Plk1 PBD binding of FITC phosphopeptide, fluorescence polarization. Potency, µM, inactives show max response, negative = inhibition, usual class: inhibitors. actives 2.8% (n = 360,000); further: potency means the concentration at half of the fitted maximal effect; series mostly up to about 57 µM; nearly all actives have a fitted effect of over 65% in size
USP1 inh – inhibitors of human USP1/UAF1 deubiquitinase | Potency, µM (doses to about 57.1 µM), inactives show top-dose activity change, negative = inhibition, hits mostly inhibitors | AID 743255 | O94782 | actives 0.23% (n = 390,000) | recombinant USP1/UAF1, Ub-Rhodamine cleavage fluorescence; further: potency means the concentration at half of the fitted maximal effect; nearly all actives have a fitted effect of over 60% in size
Target sequence (O94782 whole entry, looked up): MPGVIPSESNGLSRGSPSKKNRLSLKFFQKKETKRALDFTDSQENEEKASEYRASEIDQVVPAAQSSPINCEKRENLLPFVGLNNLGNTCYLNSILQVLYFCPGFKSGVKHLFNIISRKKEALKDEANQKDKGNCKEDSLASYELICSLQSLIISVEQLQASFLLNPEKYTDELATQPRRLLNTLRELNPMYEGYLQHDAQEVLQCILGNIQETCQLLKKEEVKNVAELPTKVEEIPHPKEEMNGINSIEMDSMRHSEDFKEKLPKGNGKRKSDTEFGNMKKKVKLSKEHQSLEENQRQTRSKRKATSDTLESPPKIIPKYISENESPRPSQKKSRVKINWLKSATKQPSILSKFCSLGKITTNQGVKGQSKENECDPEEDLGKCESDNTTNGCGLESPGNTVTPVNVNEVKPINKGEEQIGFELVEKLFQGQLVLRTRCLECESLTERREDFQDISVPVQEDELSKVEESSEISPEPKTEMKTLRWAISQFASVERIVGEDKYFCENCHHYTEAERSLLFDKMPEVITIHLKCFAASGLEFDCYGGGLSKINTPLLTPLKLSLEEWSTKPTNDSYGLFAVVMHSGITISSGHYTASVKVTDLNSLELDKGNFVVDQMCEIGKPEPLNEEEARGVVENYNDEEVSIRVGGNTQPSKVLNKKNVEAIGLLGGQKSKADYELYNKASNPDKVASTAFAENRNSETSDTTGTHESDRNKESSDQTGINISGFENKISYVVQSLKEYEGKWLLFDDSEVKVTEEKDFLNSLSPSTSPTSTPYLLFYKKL
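High-throughput fluorogenic screen: 1nM USP1/UAF1 complex, Ub-Rho substrate 150nM final, 50mM HEPES pH 7.8 with 0.5mM EDTA, 0.1 mg/ml BSA, 1mM TCEP and 0.01% Tween-20.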
Starred values were filed as active, the others as inactive; ? = inconclusive; / = not tested or not shown; ! = repeats disagree. Rows were chosen to be rich in hits. Some 3.2% of all compounds tested hit in one or more screens of this group. Unless noted, the call rests on the fitted dose curve; in most records, active means well fitted curve in the direction sought with a large enough effect; inconclusive means small, poorly fitted or top-dose-only effect, or another doubt; inactive means no such curve, though single readings can be large; an effect the other way counts as inactive or inconclusive. Unless noted, on the % scale 0 is the no-effect control and ±100 the full control effect.

SMILES	USP2a inh	FBPA coupling cs	VDR inhibitor	GALK inhibitor	PLK1 PBD inh	USP1 inh
CC(/C=C/c1ccccc1F)=N\NC(=O)c1ccc(Cl)cc1	-2.6%	5.8	?	3.9%	5.32µM*	0.8%
Cc1oc2c(c1C(=O)Nc1cccc3ccccc13)CCCC2	-1.4%	-2.7	?	3.6%	2.99µM*	-23.6%
CCOC(=O)C1CCN(S(=O)(=O)c2nc3nc(C)cc(C)n3n2)CC1	1.5%	-1.5	-6.0%	-0.9%	29.9µM*	-7.2%
O=C(CSc1nnnn1-c1ccccc1)NC(=O)Cc1ccccc1	0.7%	/	-8.2%	/	4.9%	-12.9%
C=CCCCCCCCCCCCc1ccco1	/	6.3	25.1µM*	/	/	/
CCn1c(=S)[nH]c2cc(S(=O)(=O)N3CCCCC3)ccc21	0.1%	-1.2	5.5%	-1.7%	26.7µM*	?
CCOc1ccc(C(c2c(O)nc(SC)n(C)c2=O)c2c(O)nc(SC)n(C)c2=O)cc1	-5.0%	7.6	39.8µM*	-0.3%	11.9µM*	-13.3%
COc1ccc(-n2c(SCC(=O)N3CCCCC3)nc(O)cc2=O)cc1	-16.5%	3.7	3.3%	-3.6%	-7.3%	-10.8%
COc1cccc(C2C3=C(CCCC3=O)NC3=C2C(=O)c2ccccc23)c1 (stereo unspecified)	-1.2%	0.2	/	-1.9%	/	/
CC(C)C1Cc2c(sc(NC(=S)NC(=O)c3ccccc3)c2C#N)CO1 (stereo unspecified)	0.4%	-2.1	-23.5%	-0.3%	23.8µM*	-19.3%
CCOC(=O)c1cc(C#N)c(=S)[nH]c1C	2.5%	5.7	-21.2%	0.1%	-3.9%	-11.9%
O=c1c2ccccc2nc2oc3ccccc3n12	-2.2%	1.7	-14.5%	0.4%	?	-11.6%
O=C1NCCN1Cc1ccc(Cl)cc1	0.6%	0.1	-10.1%	4.7%	-7.9%	?
Cc1nn(-c2ccccc2)c(Cl)c1C1C(C#N)=C(N)Oc2c1c(C)nn2-c1ccccc1 (stereo unspecified)	-0.7%	2.4	-11.5%	1.4%	-27.4%	-15.4%
O=C1CCC(C(=O)OCc2cc(Cl)ccc2OC(F)F)N1 (stereo unspecified)	-0.6%	1.8	?	0.2%	26.7µM*	-12.3%
O=[N+]([O-])c1ccc(C[n+]2ccc(Cc3ccccc3)cc2)cc1	0.1%	-42.2*	13.4%	1.2%	-2.7%	-23.1%
Cc1cc(C)c2cc3c(N)c(C(=O)Nc4c(C)[nH]c(=O)[nH]c4=O)sc3nc2c1	22.2%	-2.4	2.9%	-1.5%	12.4%	?
COC(=O)c1ccccc1NC(=O)c1ccc(COc2ccccc2)o1	/	2.3	5.0%	3.9%	-22.7%	-3.5%
C/C(=N/NC(=O)CNC(=O)c1ccc2c(c1)OCO2)c1ccc2c(c1)CCCC2	-4.7%	3.6	-8.4%	-2.7%	-3.4%	-20.3%
CCCCN(CC)CCNC(=O)CCC(=O)Nc1ccc2nc(N3CCN(C)CC3)cc(C)c2c1	-5.9%	-33.6*	-20.4%	-0.4%	-20.5%	-1.5%
COCCNC(=O)C(=O)NNS(=O)(=O)c1ccc2ccccc2c1	-1.7%	2.6	?	8.2%	18.9µM*	-2.8%
NNC(=O)CCn1nnc2ccccc21	0.8%	-0.5	-7.4%	1.0%	-3.0%	-18.3%
C=CCn1c(N)c(C(=O)Nc2ccccc2OC)sc1=S	1.0%	-1.1	0.7%	0.0%	-4.6%	-11.4%
COc1ccc2nc(C)cc(Sc3nc4ccccc4s3)c2c1	-0.4%	-11.0	?	-1.4%	23.8µM*	-23.5%
COc1cc(/C=C2\SC(=S)N(CCC(=O)Nc3ccc(O)cc3)C2=O)cc(OC)c1OC	2.7%	-0.2	-21.3%	-3.5%	29.9µM*	-10.2%
SMILES	USP2a inh	FBPA coupling cs	VDR inhibitor	GALK inhibitor	PLK1 PBD inh	USP1 inh
CCCC(O)(CCC)C(=O)NN1CCCCC1	3.6%	0.0	79.4µM*	2.1%	18.9µM*	-9.6%
COC(=O)c1ccccc1NC(=S)NC(=O)c1cccc2ccccc12	2.8%	/	?	-5.0%	6.7µM*	-19.0%
O=C(N/N=C/c1c[nH]c2ccccc12)c1[nH]c2ccc(Br)cc2c1-c1ccccc1	2.3%	2.4	-16.4%	-3.2%	8.44µM*	?
Cc1ccc(-c2cc(C(=O)N3CCOCC3)no2)cc1	7.3%	3.7	?	13.0%	-1.6%	-3.4%
O=C(CN1CCN(c2ccccn2)CC1)Nc1ccc(F)c(F)c1	-5.2%	5.4	-11.0%	/	-16.8%	-25.5%
CO[C@]12C(COC(N)=O)C3=C(C(=O)C(C)=C(N)C3=O)N1CC1NC12 (stereo partly specified)	/	-39.6*	-3.3%	/	/	/
Cn1c(C(=O)N2CCCC(C(=O)NCCc3ccccc3)C2)cc2sccc21 (stereo unspecified)	-0.7%	1.8	6.5%	4.9%	-2.6%	-14.0%
NC(N)=NC(N)=Nc1cccc2ccccc12	7.3%	-22.9	-5.2%	0.1%	-2.5%	?
Cc1ccc(N2CC(C(=O)Nc3nnc(SCC(=O)NCC4CCCO4)s3)CC2=O)cc1C (stereo unspecified)	-2.7%	/	-22.4%	-1.5%	-7.4%	-12.3%
COC(=O)C(C)N1C(=O)S/C(=C\c2ccc(-c3ccc(C(=O)O)cc3C)o2)C1=O (stereo unspecified)	-1.8%	5.2	22.4µM*	-1.5%	29.9µM*	-26.1%
O=C(c1cc(COc2c(F)cccc2F)on1)N1CCCCCC1	-0.3%	/	-5.1%	-3.7%	-14.4%	-2.0%
CC1OC(Oc2c(-c3cc(O)c(O)c(O)c3)oc3cc(O)cc(O)c3c2=O)C(O)C(O)C1O (stereo unspecified)	-0.7%	-46.9*	-9.4%	-1.9%	?	-25.0%
CC1=C(/C=C/C(C)=C/C=C/C(C)=C/CO)C(C)(C)CCC1	/	1.3	?	/	-8.1%	-13.1%
O=C(CCN1CCOCC1)Nc1ccc2c(c1)CCC2	2.2%	1.1	3.9%	1.0%	1.7%	-11.8%
Cc1ccc(OC(=O)CN2C(=O)c3ccccc3C2=O)cc1C	1.4%	2.7	11.6%	8.3%	-3.9%	-24.4%
Cc1cc(C)c(S(=O)(=O)ON2C(=O)c3ccccc3C2=O)cc1C	2.3%	-3.2	31.6µM*	1.8%	5.32µM*	-11.5%
Cc1c(C)n(CC(O)CNc2ccccc2)c2ccccc12 (stereo unspecified)	2.0%	-6.6	-16.2%	-3.4%	6.5%	-30.5%
